The campaign covered roughly 140,000 compounds. About 240 (0.17%) were called active. A call without a number means that no potency is given here. Another 9% or so got no clear call; they are omitted. Calls come from the whole dose curve; as a rule, active = well fitted inhibition curve with a large enough effect; inconclusive = small, poorly fitted or top-dose-only effect; inactive = no such curve, though single readings can be large or run the other way. Many of the other results were omitted from the sample, so actives are more common in it than they were.

Experimental findings from PubChem BioAssay AID1671194 (National Center for Advancing Translational Sciences (NCATS), 2021) are described below.
Potency is the fitted concentration of half-maximal effect.

The experiment in a line: Primary qHTS assay for inhibitors of alpha-synuclein gene (SNCA) expression. Note: nearly all actives have a fitted effect of over 45% in size. To be noted: HEK-293 SNCA-luciferase knock-in, luminescence, 24 h; series mostly up to 57.2 µM. A general note: Quantitative high-throughput screening tests each substance at several concentrations.
On to `Cc1cccc(-c2nc3ccc(C(=O)N4CCCCC4)cc3o2)n1`, for which the Potency is 7.94 µM (active).

Regarding `COCc1nnc(NC(=O)C2c3ccccc3C(=O)N(C3CCCC3)C23CCCC3)s1` (stereo not drawn), the Potency entry was “inactive”.

As for `O=C1NC(=NC2CCCC2)C2(CCCN(Cc3ccsc3)C2)N1c1cc(F)cc(F)c1` (stereo not drawn), the Potency result is “inactive”.

As to `COc1ccccc1NC(=O)Cn1c(-c2ccc(F)cc2)nc(C)c(CCO)c1=O`, the Potency entry is “inactive”.

As to `c1ccc(CNC[C@H]2Cn3cc(-c4ccccc4)nc3CO2)cc1`, the Potency entry was “inactive”.

`CCC(=O)N1CCC2(CC1)OCC(C(=O)NCc1ccccc1)N2C(=O)c1ccc(C)cc1` (stereo not drawn): the Potency entry was “inactive”.

As for `COC[C@H]1CCCN1C(=O)C[C@@H]1C[C@H]2O[C@H](CNC(=O)N[C@@H](C)c3ccccc3)[C@@H](O)[C@H]2O1`, the Potency entry is “inactive”.

Consider `O=C(NC1CCCCC1)[C@H]1O[C@H](CCN2CCNCC2)CC[C@@H]1O`, for which the Potency entry was “inactive”.

Regarding `COc1cccc(CNC(=O)c2cc(-c3cccnc3)nc3c2cnn3C)c1`, the Potency result was “inactive”.

For the molecule `COc1ccc(CC(=O)N2CC[C@@H](CC(=O)O)[C@@H](CCN(C)c3ccccc3)C2)cc1`, the Potency entry is “inactive”.

Take `O=C(NCc1cccc(F)c1)c1cccnc1N1CC2CC(C1)[C@H]1CCCC(=O)N1C2` (stereo partly drawn): the Potency entry was “inactive”.

As for `O=C(c1nc2cccnc2n(Cc2ccccc2)c1=O)N1CCN([S+](=O)([O-])c2ccccc2)CC1`, the Potency entry was “inactive”.

As for `CCOC(=O)C1CCCN(C(=O)c2ccc3oc(-c4ccccn4)nc3c2)C1` (stereo not drawn), the Potency entry is “inactive”.

Consider `Cc1ccc2c(C(=O)N3CCCC(C#N)C3)cc(-c3cnn(C(C)C)c3)nc2c1` (stereo not drawn), for which the Potency result was “inactive”.

In the case of `CCOC(=O)C1CCCN(C(=O)Cc2ccc(N(Cc3cccc(F)c3)C(=O)c3ccco3)cc2)C1` (stereo not drawn), the Potency result was “inactive”.

On to `O=C(NCc1ccc(F)cc1)c1nc(-c2ccccc2)c2ccccn12`, for which the Potency entry is “inactive”.

Turning to `CN(C)CCc1c[nH]c2ccc(Cn3cncn3)cc12`, the Potency was 2.71 µM (active).

In the case of `Cc1nnc(-c2cc(-c3ccccc3)ccn2)n1CCc1ccccc1`, the Potency entry is “inactive”.

With `COc1cccc(-c2cccc(C(=O)N3CCCC3C(=O)NCc3ccccc3Cl)c2)c1` (stereo not drawn), the Potency entry is “inactive”.

Consider `O=C1NC2(Cc3ccccc31)CN([S+](=O)([O-])c1ccccc1)C2`, for which the Potency entry was “inactive”.

As to `CN1C[C@H](O)C[C@H]1c1nnc2n1CCN(C(=O)c1cc3ccccc3[nH]1)CC2`, the Potency result is “inactive”.

Take `COC(=O)N1CCN(C(=O)c2cccc(-c3ccccc3OC)c2)CC1`: the Potency entry is “inactive”.

Take `Cc1cc(OC2CN(C(=O)c3ccccc3F)C2)ccc1F`: the Potency result was “inactive”.

Take `Cc1ccc(OCCn2c(CNc3ccccc3C)nc3ccccc32)cc1`: the Potency result was “inactive”.

On to `CCOc1ccc(N(Cc2ccccc2)C(=O)c2nc(S(C)(=O)=O)ncc2Cl)cc1`, for which the Potency is 6.31 µM (active).

Regarding `O=C(c1ccccc1C1CCNC1)N1CCN(C/C=C/c2ccccc2)CC1` (stereo not drawn), the Potency result is “inactive”.

For the molecule `CN1C(=O)[C@@H]2C[C@@H](O)CN2C2(CN(Cc3ccoc3)C2)C1=O`, the Potency result is “inactive”.

For the molecule `CCN1C(=O)C2CC3(CCN(C(=O)c4nccn4C)CC3)CN2C1=O` (stereo not drawn), the Potency entry is “inactive”.

Turning to `CC(C)=CCC1(CO)CCCN(Cc2ccccc2OCCO)C1` (stereo not drawn), the Potency entry is “inactive”.

As to `O=C(Cc1ccccn1)N1CCCC(C(=O)N2CCC(c3nc4ncccc4[nH]3)CC2)C1` (stereo not drawn), the Potency result was “inactive”.

As for `CN1CCN(C[C@@H]2CN(C(=O)CCc3c[nH]c4ccccc34)C[C@@H]2CO)CC1`, the Potency result was “inactive”.

Consider `CC(C)NC(=O)C1CCC(Cn2c(=O)c3sccc3n(Cc3ccc(F)cc3)c2=O)CC1` (stereo not drawn), for which the Potency entry was “inactive”.

In the case of `CNC(=O)C1CCCCN1Cc1ccc(-c2cccs2)cc1` (stereo not drawn), the Potency entry was “inactive”.

In the case of `CCOc1cccc(CNC(=O)CC2CCCCN(Cc3ccccc3)C2=O)c1` (stereo not drawn), the Potency entry is “inactive”.

`COCc1nc(C2CC(N)C2)cc(N2CCC(c3[nH]ncc3C)CC2)n1` (stereo not drawn): the Potency entry was “inactive”.

Consider `C[C@@H](O)[C@H](N)C(=O)N1CCc2onc(-c3cccc4ccccc34)c2C1`, for which the Potency entry was “inactive”.

For the molecule `CC1(C)[C@H](Cc2cc(CC3CCCCC3)on2)C[C@@H]1NC1CCOCC1`, the Potency result is “inactive”.

For `O=C1CC2(CCN(C(=O)C3CCCN3C(=O)Cc3ccccn3)CC2)Oc2ccccc2N1` (stereo not drawn), the Potency entry is “inactive”.

Take `CCn1cc2nc(SCc3ccccc3Cl)n(CCc3ccccc3)c(=O)c2n1`: the Potency was 14.1 µM (active).

As to `O=c1c2nc(-c3ccccc3)ccc2ncn1Cc1ccccc1`, the Potency result is “inactive”.

Take `Oc1ccc(-c2nc(C3CC3)nc3c2CN(Cc2ccc(F)cc2)CC3)cc1`: the Potency result is “inactive”.

As to `Cc1cccc(Cc2c(C)nc3nc(SCc4ccccc4Cl)nn3c2C)c1`, the Potency entry is “inactive”.

On to `COCCNC(=O)c1nc2sccn2c1-c1cccc(OC)c1`, for which the Potency result was “inactive”.

On to `COCC(=O)N1CC(C(=O)NCCc2ccccn2)C2(CCOCC2)C1` (stereo not drawn), for which the Potency entry was “inactive”.

Regarding `Cn1ncc2c(C(=O)NCc3cccnc3)cc(C(C)(C)C)nc21`, the Potency result is “inactive”.

`O=C1NC2(CCCN([S+](=O)([O-])c3ccccc3)C2)COc2ccccc21` (stereo not drawn): the Potency result is “inactive”.

`COc1cccc(CCC(=O)N2CCCN(S(C)(=O)=O)c3ccccc32)c1`: the Potency entry is “inactive”.

Turning to `CCN1CCN(C(=O)c2ccc3nnc(-c4ccc(OC(F)(F)F)cc4)n3c2)CC1`, the Potency entry is “inactive”.

Take `O=C1CO[C@H]2CN(C3CCC3)C[C@H]2N1Cc1ccc(OC(F)(F)F)cc1`: the Potency entry is “inactive”.

Turning to `CCS(=O)(=O)NCC1(COc2ccc(C(F)(F)F)cn2)C[C@@H](O)[C@@H](O)C1` (stereo partly drawn), the Potency result was “inactive”.

As to `NCc1ccccc1-c1cccc(O)c1`, the Potency entry is “inactive”.

On to `COc1ccc(CC(=O)NC2CCN(c3cc(-c4ccccc4)[nH]n3)CC2)cc1`, for which the Potency result was “inactive”.

As for `O=C1Nc2ccccc2C2(CCN(S(=O)(=O)c3cccc(C(F)(F)F)c3)C2)O1` (stereo not drawn), the Potency entry was “inactive”.

With `COc1ccc(-c2cn3cc(C(=O)NCc4ccc(F)cc4)nc3s2)cc1`, the Potency entry was “inactive”.

On to `Cc1ccc(OCC(=O)N2CCC(c3nn(C)c4c3COCC4)CC2)cc1`, for which the Potency result is “inactive”.

For the molecule `O=C1NCc2ccccc2CC12CCCN2Cc1ccccc1OC(F)(F)F` (stereo not drawn), the Potency entry was “inactive”.

Consider `CC(C)(C)C(=O)N1CCc2nc(-c3ccc(Cl)cc3)nc(-c3ccccc3)c2C1`, for which the Potency entry is “inactive”.

Turning to `O=C([C@@H]1C[C@H](c2ccc(F)cc2)N([S+](=O)([O-])C2CC2)C1)N1CCN(c2ccccn2)CC1`, the Potency entry was “inactive”.

For `N#Cc1ccc(CN2CCN(c3nccc(Cl)n3)C(=O)C2)cc1`, the Potency entry is “inactive”.

Turning to `Cc1noc([C@@H]2CN(CCCc3ccccc3)C[C@H]2CO)n1`, the Potency result was “inactive”.

In the case of `COCCCn1c(C)cnc1CC1CCN(C(=O)CC2CCCCC2)CC1`, the Potency entry was “inactive”.

As to `COCCN1C(=O)N(C)C(=O)C12CCN(Cc1cc(F)ccc1F)C2` (stereo not drawn), the Potency entry was “inactive”.

In the case of `CCOc1ccc(NC(=O)CN(Cc2ccccc2)S(=O)(=O)c2ccc(Cl)cc2)cc1`, the Potency entry is “inactive”.
